Neddyl block – blocks human cullin neddylation | AID 651699 | 360,000 tested, 0.58% active | P61081+Q13564 | inhibition, % at 25 µM | TR-FRET cullin neddylation, biochemical; in the data active = inhibition above about 36%
GC-A act – GC-A (human) enzyme activation; P16066; 370,000 tested, 0.14% active; AID 1671463; HEK293 GC-A cells, cGMP TR-FRET, EC30 ANP; 0% at EC30 ANP, 100% saturating ANP; activation, % at 10 µM; in the data active = activation above about 40%
TLR9-MyD88 block – inhibitors of human TLR9-MyD88 binding | inhibition, % at 4.98 µM | CHO BLA complementation TLR9-MyD88, CCF4 FRET ratio | 340,000 tested, 0.21% active | Q9NR96+Q99836;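 active = inhibition above the mean over all tested compounds plus 3 SD, cut at about 21% in these data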
TLR4-MyD88 BLA – TLR4-MyD88 interaction inhibition in cells | O00206+Q99836 | HeLa CL3-4 TLR4/MyD88 BLA complementation, FRET ratio | inhibition, % at 8.4 µM | 200,000 tested, 0.18% active; in the data active = inhibition above about 25%
Target sequence (O00206 whole entry, looked up): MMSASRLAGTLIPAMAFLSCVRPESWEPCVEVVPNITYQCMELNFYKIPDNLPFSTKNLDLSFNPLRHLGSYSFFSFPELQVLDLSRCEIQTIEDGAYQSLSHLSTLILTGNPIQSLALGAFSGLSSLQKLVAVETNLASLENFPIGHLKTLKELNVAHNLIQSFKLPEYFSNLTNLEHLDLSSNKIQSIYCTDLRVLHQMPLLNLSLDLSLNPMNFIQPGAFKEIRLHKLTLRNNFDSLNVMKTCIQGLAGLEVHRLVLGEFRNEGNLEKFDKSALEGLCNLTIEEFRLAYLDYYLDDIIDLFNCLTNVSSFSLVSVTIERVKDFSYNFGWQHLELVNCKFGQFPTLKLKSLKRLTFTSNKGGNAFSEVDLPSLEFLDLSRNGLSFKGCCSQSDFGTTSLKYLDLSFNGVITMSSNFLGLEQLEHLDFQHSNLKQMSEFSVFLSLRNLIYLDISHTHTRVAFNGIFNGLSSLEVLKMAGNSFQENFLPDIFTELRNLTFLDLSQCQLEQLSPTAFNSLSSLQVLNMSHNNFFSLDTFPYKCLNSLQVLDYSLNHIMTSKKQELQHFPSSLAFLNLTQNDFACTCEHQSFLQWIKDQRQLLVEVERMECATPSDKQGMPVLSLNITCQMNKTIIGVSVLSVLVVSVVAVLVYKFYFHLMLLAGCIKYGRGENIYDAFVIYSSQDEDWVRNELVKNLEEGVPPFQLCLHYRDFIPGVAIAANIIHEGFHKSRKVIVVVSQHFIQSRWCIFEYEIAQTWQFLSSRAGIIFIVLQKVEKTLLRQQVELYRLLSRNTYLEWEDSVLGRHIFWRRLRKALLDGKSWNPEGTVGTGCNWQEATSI
Target sequence (Q99836 whole entry, looked up): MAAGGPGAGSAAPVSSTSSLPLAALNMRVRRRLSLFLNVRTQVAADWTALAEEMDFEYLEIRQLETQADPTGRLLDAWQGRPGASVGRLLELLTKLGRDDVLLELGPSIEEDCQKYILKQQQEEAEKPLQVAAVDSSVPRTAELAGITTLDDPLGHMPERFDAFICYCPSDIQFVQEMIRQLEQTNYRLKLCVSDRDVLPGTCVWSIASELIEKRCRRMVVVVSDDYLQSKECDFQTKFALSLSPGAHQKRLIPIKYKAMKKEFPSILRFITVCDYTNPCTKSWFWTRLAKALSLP
NPR2 activator – GC-B (human) receptor activation; P20594; HEK293-GC-B cells, CNP EC30, cGMP TR-FRET; 0% at EC30 CNP, 100% saturating CNP; activation, % at 10 µM; 370,000 tested, 0.11% active; AID 1920062;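 active = activation at 10 µM reaching about 35% in either raw or pattern-adjusted values, limit read from the data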
NOD2 RIPK2 PPI – blocks binding of human NOD2 to RIPK2 | O43353 | CHO BLA complementation NOD2-RIPK2, CCF4 ratio | inhibition, % at 4.98 µM | 360,000 tested, 0.38% active | AID 624267; in the data active = inhibition above about 21%
TLR4 MyD88 cnf – TLR4-MyD88 interaction inhibition confirmed | shares compounds with TLR4-MyD88 BLA | HeLa CL3-4 BLA complementation, CCF4 FRET ratio | inhibition, % at 8.4 µM | 350 tested, 50% active | AID 941;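 active = mean inhibition across three repeat runs above about 25% carried over from the earlier screen, limit read from the data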
BLA inh HeLa – inhibits beta-lactamase activity, counter-screen to TLR4-MyD88 binding inhibitors; shares compounds with TLR4-MyD88 BLA; 350 tested, 63% active; inhibition, % at 8.4 µM; AID 1237; HeLa BLA reporter, CCF4 FRET ratio;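 active = mean inhibition over three repeats above about 26% taken from the earlier screen, limit read from the data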;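 note: HeLa cells stably expressing beta-lactamase reporter as counterscreen for TLR4-MyD88 inhibitors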
TLR9-MyD88 cf – TLR9-MyD88 interaction inhibition, confirmation; CHO TLR9/MyD88 BLA complementation, CCF4 FRET ratio; AID 540250; shares compounds with TLR9-MyD88 block; inhibition, % at 4.98 µM; 680 tested, 51% active;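 active = mean inhibition across three repeats above about 21% taken from the earlier screen, limit read from the data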;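 note: blue over green emission ratio reports constitutive TLR9 MyD88 association via BLA complementation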
BLA counter-1 – beta-lactamase reporter inhibition, counter-screen artifact; shares compounds with TLR9-MyD88 block; CHO-BLA cells, CCF4 FRET ratio, BLA reporter; inhibition, % at 4.98 µM; 680 tested, 7% active; AID 540251;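 active = mean inhibition above a 50% cutoff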;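 note: counterscreen of TLR9-MyD88 hits on CMV-driven BLA in CHO-K1 cells; higher means less blue over green ratio so more BLA blockade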
TLR9 CHO tox – counter-screen for TLR9-MyD88 inhibitors: cytotoxicity in CHO cells; 680 tested, 39% active; inhibition, % at 4.98 µM; luminescence; shares compounds with TLR9-MyD88 block; in the data active = inhibition above about 11%
NOD2 RIPK2 conf – NOD2-RIPK2 interaction inhibition confirmed. CHO cells, NOD2-RIPK2 BLA complementation, CCF4 FRET. shares compounds with NOD2 RIPK2 PPI. inhibition, % at 4.98 µM. 1,200 tested, 70% active. AID 624370;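 active = mean inhibition across replicates above a set limit taken from the earlier primary screen, cut at about 21% in these data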
BLA counter-2 – counter-screen for NOD2-RIPK2 interaction inhibitors: BLA reporter; shares compounds with NOD2 RIPK2 PPI; CHO BLA reporter, CCF4 FRET ratio, counterscreen; inhibition, % at 4.98 µM; 1,200 tested, 57% active; AID 624371;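 active = mean inhibition above the low-control mean inhibition plus three low-control SD, cut at about 11% in these data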
Numbers stand for hits; . = inactive; / = no result shown. The list is not random: actives were taken first. Their share in the collection is about 1.2%.

SMILES	Neddyl block	GC-A act	TLR9-MyD88 block	TLR4-MyD88 BLA	NPR2 activator	NOD2 RIPK2 PPI	TLR9-MyD88 cf	BLA counter-1	TLR9 CHO tox	others
COc1ccccc1NS(=O)(=O)c1cccc(NC(=O)C2CC(=O)N(Cc3ccccc3)C2)c1 (configuration not stated)	.	.	24	.	.	.	.	.	.
O=C(N/N=C/c1cn(Cc2ccccc2)c2ccccc12)c1ccncc1	.	.	.	.	.	.	/	/	/
CCOC(=O)N1C(=O)C[C@](Sc2ccc(OC)cc2)(C(=O)N2CCOCC2)[C@H]1c1ccc(OC)cc1	/	.	/	/	.	/	/	/	/
COc1ccc(C2=CC(c3ccc(Cl)cc3)n3cnnc3N2)cc1OC (configuration not stated)	/	.	50	39	.	47	.	.	.	TLR4 MyD88 cnf=26;BLA inh HeLa=49;NOD2 RIPK2 conf=.;BLA counter-2=.
Cc1ccc(C)c(C(O)c2ncc(-c3cccc(C(F)(F)F)c3)[nH]2)c1 (configuration not stated)	.	.	/	/	.	.	/	/	/
Cn1cnc(S(=O)(=O)N2CCCCC2c2cc(C(=O)Nc3cccc4c3CCCC4)no2)c1 (configuration not stated)	.	.	/	/	.	.	/	/	/
Cc1ccc(-n2[nH]c(C)c(/C=N/NC(=O)c3ccc(O)cc3O)c2=O)cc1	/	/	.	/	/	.	/	/	/
Nc1c(C(=O)c2ccccc2)sc2nsc(SCCN3CCCC3)c12	.	.	28.3	/	.	28.9	21.0	.	.	NOD2 RIPK2 conf=44.5;BLA counter-2=46.6
COc1ccc(CC2=CC(=O)c3ccccc3C2=O)cc1	.	.	24	/	.	63	.	.	84	NOD2 RIPK2 conf=48;BLA counter-2=.
COc1ccc(OC)c(C(=O)CSc2nnc(SCc3cccc4ccccc34)s2)c1	/	.	/	/	.	/	/	/	/
CN(C)CC1CC/C(=C\c2ccc(O)cc2)C1=O (configuration not stated)	.	.	28	/	.	65	24	.	97
O=C(NCCc1ccccc1)OCc1cn(Cc2cccc(Cl)c2)nn1	/	.	/	/	.	/	/	/	/
COc1ccc(C(=O)/C(=C\c2ccco2)N2C=CC=CC2=C(C#N)C#N)cc1	/	/	28	.	/	85	.	.	96
COc1ccccc1N1C(=O)C2C(C(=O)c3ccccc3)=NN(c3ccccc3)C2C1=O (configuration not stated)	.	.	46.6	/	.	52.1	25.6	.	.	NOD2 RIPK2 conf=58.8;BLA counter-2=64.1
COC(=O)[C@@H]1[C@H](O[Si](C)(C)C(C)(C)C)C2OC2C[C@H]1S(=O)(=O)c1ccccc1 (some centres not stated)	/	.	/	/	.	/	/	/	/
COc1ccc(/C=c2/sc3n(c2=O)C(c2ccccc2OC)C2=C(N=3)c3ccccc3CC2)cc1O (configuration not stated)	.	.	.	27	.	35	/	/	/	TLR4 MyD88 cnf=.;BLA inh HeLa=45;NOD2 RIPK2 conf=26;BLA counter-2=31
CN(C)C(=O)NCCCC#Cc1ccccc1	/	.	/	/	.	/	/	/	/
CC(=NNC(=S)N1CCN(c2ccccn2)CC1)c1nccs1	.	/	37.1	/	/	23.5	28.0	.	97.2	NOD2 RIPK2 conf=41.9;BLA counter-2=18.0
COc1ccccc1-c1nnc(NC(C)=O)s1	.	.	.	.	.	.	/	/	/
CCN(CC)c1ccc(C=NNc2ccc([N+](=O)[O-])cn2)cc1	.	.	22	/	.	.	38	.	.
COC(=O)[C@]12C[C@H](CC(=O)N3CCCCC3)C(=O)N(CCc3ccc(OC)c(OC)c3)C1=C[C@H](COCc1ccccc1)O[C@@H]2C	/	.	/	/	.	/	/	/	/
CCCCN(C(=O)CSc1nnc(-c2ccccc2)n1C)c1c(N)n(Cc2ccccc2)c(=O)[nH]c1=O	.	.	21	.	.	.	.	.	.
CC(C)C[C@@H]1COc2cc(Br)ccc2S(=O)(=O)N1Cc1cn(CCC2OCCCO2)nn1	/	.	/	/	.	/	/	/	/
CCOC(=O)/C(=C\c1ccc(N2CCC(c3ccccc3)=N2)cc1)C(C)=O	/	.	.	/	.	.	/	/	/
Nc1nc2ncccn2c1-c1ccc(F)cc1	.	.	/	/	.	.	/	/	/
SMILES	Neddyl block	GC-A act	TLR9-MyD88 block	TLR4-MyD88 BLA	NPR2 activator	NOD2 RIPK2 PPI	TLR9-MyD88 cf	BLA counter-1	TLR9 CHO tox	others
O=c1c2ccccc2sn1-c1ccc(F)cc1	.	.	32	/	.	35	.	.	58	NOD2 RIPK2 conf=37;BLA counter-2=.
Cc1cccc(NC(=O)[C@H]2CC(=O)O[C@@H]2c2ccccc2)c1C	/	.	/	/	.	/	/	/	/
CC(=O)Nc1nc2n(n1)C(c1ccc(F)cc1)C=C(c1ccccc1)N2 (configuration not stated)	/	.	41	34	.	41	.	.	.	TLR4 MyD88 cnf=36;BLA inh HeLa=56;NOD2 RIPK2 conf=.;BLA counter-2=.
CN(C)c1ccc(/C=C/c2nc3ccccc3c(=O)n2CCO)cc1	.	.	45	/	.	35	.	.	.	NOD2 RIPK2 conf=.;BLA counter-2=28
CCNc1ccc2c(Cl)cc(=O)oc2c1	/	.	34	32	.	30	/	/	/	TLR4 MyD88 cnf=.;BLA inh HeLa=36;NOD2 RIPK2 conf=44;BLA counter-2=32
COC(=O)[C@]12C[C@H](CC(=O)NCCCN3CCCC3=O)C(=O)N(Cc3ccc(Cl)cc3Cl)C1=C[C@H](COCc1ccccc1)O[C@@H]2C	/	.	/	/	.	/	/	/	/
CCOC(=O)C1=CCN(S(=O)(=O)c2ccc(Br)cc2)C1c1cccc(Br)c1 (configuration not stated)	/	.	/	/	.	/	/	/	/
Cc1cc(C(=O)N/N=C/c2c(C)[nH]c3ccccc23)n[nH]1	.	.	.	/	.	.	/	/	/
COCCN(CC(=O)NC1CCCCC1)C(=O)/C=C/C(=O)c1ccc(OC)cc1O	.	.	.	31	.	50	/	/	/	TLR4 MyD88 cnf=27;BLA inh HeLa=.;NOD2 RIPK2 conf=91;BLA counter-2=12
CCCCC1C(=O)N(c2ccccc2)N(c2ccc(O)cc2)C1=O (configuration not stated)	.	.	28.7	/	.	67.8	.	.	81.5	NOD2 RIPK2 conf=29.1;BLA counter-2=.
Cc1ccc(-c2cc(-c3nnc(SCC(=O)N4c5ccccc5Sc5ccc(Cl)cc54)n3N)[nH]n2)cc1	/	.	/	/	.	/	/	/	/
O=C(Nc1ccc2nc(-c3ccco3)[nH]c2c1)c1ccco1	/	.	.	.	.	.	/	/	/
CC(C)CNC(=O)COC(=O)c1c2c(nc3ccccc13)/C(=C/c1cccs1)CC2	/	.	32	45	.	38	41	.	.	TLR4 MyD88 cnf=43;BLA inh HeLa=71;NOD2 RIPK2 conf=65;BLA counter-2=73
COc1cccc(/C=N/Nc2nc3ccccc3[nH]2)c1OC	.	.	.	/	.	.	/	/	/
